Bioassay records (PubChem BioAssay)
PrPC TRFRET = reduces human prion protein on the cell surface; AID 720596; P04156; inhibition, % at 13.8 µM; cell surface PrPC, TR-FRET read-out; 370,000 compounds, 0.43% hits; in the data active = inhibition above about 24%; also: 0% = median of the test wells and 100% = reference compound wells
BJeLR viability = kills HRASV12-expressing BJeLR cells; BJeLR (HRASV12) viability, CellTiter-Glo ATP luminescence, 48 h; inhibition, % (no concentration beside the values); 300,000 compounds, 0.17% hits; AID 1554; in the data active = inhibition above about 50%
PrP 5UTR inh = suppresses PrP 5' UTR mRNA reporter expression; inhibition, % (concentration not given with the values); 340,000 compounds, 0.35% hits; AID 488862; cell-based PrP 5' UTR mRNA reporter, plate reader; in the data active = inhibition above about 52%; also: 0 = median of the neutral control wells
GDH-TPI inh = GDH-TPI coupled enzyme inhibition counter-screen | GDH-TPI coupled enzyme counterscreen, NADH absorbance | inhibition, % at 4.8 µM | AID 588335 | 360,000 compounds, 1.2% hits; in the data active = inhibition above about 30%;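 also: 0% = DMSO wells and 100% = wells lacking the enzyme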
FBA Mtb inh = inhibitors of M. tuberculosis fructose-bisphosphate aldolase; AID 588726; inhibition, % at 1 µM; purified M. tuberculosis FBA, fluorescence read-out; P9WQA3; 360,000 compounds, 2.3% hits; in the data active = inhibition above about 27%;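 also: 0% = vehicle and 100% = reference inhibitor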
Target sequence (P9WQA3 whole entry, looked up): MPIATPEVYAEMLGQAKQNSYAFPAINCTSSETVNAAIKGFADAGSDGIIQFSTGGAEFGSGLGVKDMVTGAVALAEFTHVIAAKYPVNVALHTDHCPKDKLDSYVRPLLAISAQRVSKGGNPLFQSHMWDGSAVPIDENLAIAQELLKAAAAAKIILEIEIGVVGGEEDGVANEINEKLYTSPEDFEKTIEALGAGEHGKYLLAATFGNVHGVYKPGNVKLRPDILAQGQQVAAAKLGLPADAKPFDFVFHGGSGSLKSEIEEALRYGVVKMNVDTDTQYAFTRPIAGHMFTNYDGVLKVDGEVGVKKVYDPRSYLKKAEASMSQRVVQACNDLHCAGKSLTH
PfHsp40 rescue = restores yeast growth despite PfHsp40 toxicity; growth rescue, % at 12.5 µM; 340,000 compounds, 0.68% hits; AID 504582; S. cerevisiae expressing PfHsp40, growth rescue, ATP luminescence; in the data active = growth rescue above about 28%, passing the limit was not always enough;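 also: yeast W303a lacking pdr1 and pdr3 grown in galactose medium; growth measured after three days at 30 °C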
* hit, by the source's call; x = no result shown; + = active, no number; ! = not confirmed by another sample. Rows were chosen to be rich in hits. Some 4.5% of all compounds tested hit in one or more screens of this group.

SMILES	PrPC TRFRET	BJeLR viability	PrP 5UTR inh	GDH-TPI inh	FBA Mtb inh	PfHsp40 rescue
CCOC(=O)c1nc2ccccc2c(=O)[nH]1	3	1	-40	8	1	0
CN1CCN(c2ccc(NC(=S)NC(=O)/C=C/c3ccco3)cc2)CC1	-22	-4	-34	31*	-2	-1
S=C1NC[C@H](Cc2ccccc2)N1CCCCC1CCCCC1	0	5	-8	4	-2	64*
CCCCOc1ccc(C(=O)NCCc2cccs2)cc1	x	-3	-35	2	-2	4
COc1cc(OC)c(OC)cc1/C=C/c1cc(C(=O)O)c2ccccc2n1	-13	-5	-34	13	0	-2
O=C1NC(=O)/C(=C/c2ccco2)N1	-8	x	-9	40*	-2	0
Cc1ccccc1C=O	4	x	-2	3	4	1
O=[N+]([O-])c1ccc(-c2ccc(/C=N/c3c(-c4ccco4)nc4ccccn34)o2)cc1	-28	-4	-31	49*	6	-1
CCc1cc(=O)oc2c3c(cc(OCC(=O)NCc4ccccn4)c12)OC(C)(C)CC3	13	-4	-15	10	189*	3
CCOC(=O)NC(=O)CSc1nc2ccccc2[nH]1	1	8	-13	5	2	-1
Cc1cc(C)n2nc3nc(N4CCCCC4)nc(-c4ccco4)c3c2n1	x	-5	-8	16	38*	1
COc1ccc(C)cc1NC(=O)C(=O)N/N=C(\C)CC(=O)Nc1cccnc1	9	6	-4	6	-1	-1
NC(N)=Nc1ccc(C=C2C=Cc3ccccc32)cc1	-10	x	-28	28	-2	1
COc1cccc(NC(=S)NCc2ccc3c(c2)cc(C)n3C)c1	19	6	-21	3	0	2
Cc1cc(SCC(=O)N2CCCC2=O)nc2c(C)cccc12	14	-1	-1	9	4	0
CC(C)(C)OC(=O)COc1cc(OCC(=O)OC(C)(C)C)c2c(=O)cc(-c3ccccc3)oc2c1	13	x	-13	21	28*	9
NC(=O)C1CCN(c2nc(-c3ccc4c(c3)CCO4)cs2)CC1	1	x	x	x	x	x
O=S1(=O)c2ccc(Br)cc2OC[C@@H](c2ccccc2)N1Cc1cn(CCC2OCCO2)nn1	3	x	x	x	x	x
C=CCn1c(=NC(=O)c2cccc(N3C(=O)CCC3=O)c2)sc2cccc(OC)c21	4	-18	-28	42*	3	0
O=C(Nc1nc2c(s1)CCCC2=O)c1cnccn1	-6	1	-51	32*	2	0
C/C(Cl)=C/Cn1c(N2CCCC2)nc2c1c(=O)n(C)c(=O)n2C	9	x	-16	6	1	-1
Clc1ccc(C(Cn2ccnc2)OCc2csc3c(Cl)cccc23)c(Cl)c1 (stereo not given)	-2	x	4	10	0	80*
CCCC(C)NC(=O)CC1Oc2ccccc2NC1=O (stereo not given)	-4	x	x	x	x	x
CCn1cc(/C=C(\NC(=O)c2ccc(OC)c(OC)c2)C(=O)N2CCOCC2)c2ccccc21	-2	-8	-15	28	-3	1
Cc1ccccc1NC(=O)Cc1nc(COC(=O)c2nccnc2N)cs1	-8	x	x	24	25	x
SMILES	PrPC TRFRET	BJeLR viability	PrP 5UTR inh	GDH-TPI inh	FBA Mtb inh	PfHsp40 rescue
CC12CC[C@H]3[C@@H](CCC4(O)C[C@H](O)CCC34/C=N/NC(=O)c3ccccc3Cl)C1(O)CCC2C1=CC(=O)OC1 (stereo not given in full)	-3	4	-31	-5	5	-1
O=C(CN1CCCC1)N1CCCc2c1c(=O)oc1ccc(OCc3ccccc3)cc21	-13	-2	-7	34*	21	1
COC(=O)c1cc2c(s1)-c1ccccc1OC2	-25	-11	-23	15	+	1
O=C(Nc1ccc2nn(-c3ccccc3)nc2c1)c1ccc(Br)o1	-2	0	-37	23	8	0
COC(=O)c1c(C#N)c(N)nc2c1CCCC2	4	-2	-17	6	125*	0
CC(=Cc1cccs1)C(=O)c1ccccc1	7	x	x	32*	-1	x
O=C(O)c1ccc(N/N=C/C=C/c2ccc([N+](=O)[O-])o2)cc1	-41	-22	-26	31*	-26	1
COC(=O)c1cc2c(C)nn(-c3ccccc3)c2s1	2	6	-31	-5	35*	0
O=C(N/N=C/c1cnc2ccccc2n1)c1cccc(F)c1	-28	2	-52	37*	-3	-1
COc1cc(/C=C/c2nc3ccccc3c(=O)[nH]2)ccc1O	-7	x	x	41*	-3	x
O=C(Nc1nc(-c2ccccn2)cs1)c1ccc(Br)s1	-4	5	29	18	9	255*
COC(=O)[C@H](CC(C)C)N(CCCc1cn(Cc2ccc(C)cc2)nn1)S(=O)(=O)c1ccc(F)cc1Br	5	x	x	x	x	x
COCCCN1C(=O)[C@H](CC(=O)NCc2ccccc2)[C@]2(C(=O)OC)CCCCC=C12	5	x	x	x	x	x
CC(COc1cccc(F)c1)CN1CCC(C(O)(c2ccccc2)c2ccccc2)CC1 (stereo not given)	-5	x	x	x	x	x
CN(C)Cc1cc(CN(C)C)c(O)c(CCc2ccccc2)n1	-1	0	-20	-4	1	0
CC(C)C[C@H](NC1(C(=O)NC2CCCCC2)CCN(C(=O)OC(C)(C)C)CC1)C(=O)NCCc1c[nH]c2ccccc12	0	x	x	x	x	x
CCOC(=O)C1=C(C)NC2=C(C(=O)CCC2)C1c1cccs1 (stereo not given)	-6	-6	1	20	2	0
CCCCc1c(C)c(C#N)c2nc3ccccc3n2c1Cl	x	128*	x	x	x	x
O=C(NCc1cc(C(F)(F)F)ccc1Cl)c1cccc2c1C(=O)c1ccc(N3CCC(N4CCCCC4)CC3)cc1S2(=O)=O	46*	x	x	9	-5	x
Cc1ccc(SC/C(O)=C(\C#N)c2nc3ccccc3s2)cc1	-10	-3	-21	32*	-1	0
COc1cc(/C=C/C(=O)Nc2nc3ccc(S(=O)(=O)N(C)C)cc3s2)cc(OC)c1OC	0	1	-19	48*	25	1
COc1ccc2cc(CO)n(C)c2c1	-7	x	-32	6	1	-2
CC(C)NC(=O)c1cc(C2CCCCN2S(=O)(=O)c2ccc(F)cc2F)on1 (stereo not given)	-4	x	x	5	-2	x
CCCCC(=O)NC(c1ccco1)c1cc(Cl)c2cccnc2c1O (stereo not given)	4	4	-7	6	-1	360*
CCCCCCCCCCOC(=O)Cn1c(COc2ccc(OC)cc2)[n+](C)c2ccccc21	x	7	-30	-7	0	383*!
C=CCn1c2ccccc2c(=O)c2cc(C#CC[C@@H](C)O)ccc21	-6	x	-25	13	+	2
